# Experimental data as given in PMC7862700, “An all-to-all approach to the identification of sequence-specific readers for epigenetic DNA modifications on cytosine”.
# Key:
# Assay in all cases: DAPPL (digital affinity profiling via proximity ligation, sequencing); 10 mM Tris-HCl pH 7.5, 50 mM NaCl, 1 mM DTT, 4% glycerol, room temperature, 30 min; GST-TFs on glutathione beads, 16-mer random dsDNA library, 0.1% formaldehyde crosslink after washing; high values mean tight binding
# Settings in all cases: protein: recombinant; tags: N-terminal GST; dsDNA, one strand shown
# SPIC = target: T1, SPIC (Homo sapiens, UniProt Q8N5J4 1-248)
# T1 sequence: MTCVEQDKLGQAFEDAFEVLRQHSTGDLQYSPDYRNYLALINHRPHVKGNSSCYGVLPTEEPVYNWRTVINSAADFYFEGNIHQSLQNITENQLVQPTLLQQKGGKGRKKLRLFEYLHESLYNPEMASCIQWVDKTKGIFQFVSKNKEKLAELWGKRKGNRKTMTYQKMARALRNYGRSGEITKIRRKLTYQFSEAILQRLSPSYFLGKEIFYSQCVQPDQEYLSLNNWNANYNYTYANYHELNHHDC
# Outline: (§1)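 A tag-only sample was pooled with DNA-barcoded human transcription factors that had been expressed in yeast as GST fusions and captured on glutathione beads. The pools were incubated for 30 min at room temperature with 200 nmole of a random double-stranded 16-mer DNA library in Tris/NaCl/DTT/glycerol buffer, then washed, crosslinked with 0.1% formaldehyde, proximity-ligated (BsaI/T4 ligase, 1 h, 37 °C), PCR-amplified and sequenced on an Illumina NextSeq500. Binding signal is each hexamer's read frequency for a factor divided by its frequency for the tag-only sample.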
# ELK4 = target: T2, ELK4 (Homo sapiens, UniProt P28324-2 1-405)
# T2 sequence: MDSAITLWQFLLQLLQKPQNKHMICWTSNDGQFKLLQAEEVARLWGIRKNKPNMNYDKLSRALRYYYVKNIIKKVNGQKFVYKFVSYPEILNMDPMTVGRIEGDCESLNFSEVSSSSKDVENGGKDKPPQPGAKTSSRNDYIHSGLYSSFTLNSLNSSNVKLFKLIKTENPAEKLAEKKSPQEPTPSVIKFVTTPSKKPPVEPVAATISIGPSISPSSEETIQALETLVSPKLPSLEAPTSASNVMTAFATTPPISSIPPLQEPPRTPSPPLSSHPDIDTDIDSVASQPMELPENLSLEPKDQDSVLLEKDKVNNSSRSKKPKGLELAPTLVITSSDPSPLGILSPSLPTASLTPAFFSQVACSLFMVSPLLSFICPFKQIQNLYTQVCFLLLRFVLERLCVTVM
# Outline: as §1
# SPDEF = target: T3, SPDEF (Homo sapiens, UniProt O95238 1-335)
# T3 sequence: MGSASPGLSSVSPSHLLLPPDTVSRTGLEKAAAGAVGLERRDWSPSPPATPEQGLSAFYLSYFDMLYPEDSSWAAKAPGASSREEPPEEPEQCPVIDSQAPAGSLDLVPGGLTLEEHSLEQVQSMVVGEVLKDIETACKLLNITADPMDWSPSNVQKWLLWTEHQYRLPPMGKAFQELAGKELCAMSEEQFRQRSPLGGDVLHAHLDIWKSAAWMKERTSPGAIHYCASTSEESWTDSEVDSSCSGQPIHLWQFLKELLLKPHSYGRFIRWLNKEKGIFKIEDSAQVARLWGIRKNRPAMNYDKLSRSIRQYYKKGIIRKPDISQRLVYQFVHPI
# Outline: as §1
# ELK3 = target: T4, ELK3 (Homo sapiens, UniProt P41970 1-407)
# T4 sequence: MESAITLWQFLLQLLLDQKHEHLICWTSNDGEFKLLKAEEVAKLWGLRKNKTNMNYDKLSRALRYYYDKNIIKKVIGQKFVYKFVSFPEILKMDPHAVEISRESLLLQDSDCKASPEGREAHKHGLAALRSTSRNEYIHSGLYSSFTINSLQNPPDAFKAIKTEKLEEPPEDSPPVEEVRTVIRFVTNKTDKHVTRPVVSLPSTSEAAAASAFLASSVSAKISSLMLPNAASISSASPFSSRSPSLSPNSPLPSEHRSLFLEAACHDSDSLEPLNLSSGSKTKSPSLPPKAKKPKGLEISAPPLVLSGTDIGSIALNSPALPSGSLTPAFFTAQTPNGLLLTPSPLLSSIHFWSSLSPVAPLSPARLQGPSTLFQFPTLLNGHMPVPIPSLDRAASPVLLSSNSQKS
# Outline: as §1
# ELF5 = target: T5, ELF5 (Homo sapiens, UniProt Q9UKW6-2 1-255)
# T5 sequence: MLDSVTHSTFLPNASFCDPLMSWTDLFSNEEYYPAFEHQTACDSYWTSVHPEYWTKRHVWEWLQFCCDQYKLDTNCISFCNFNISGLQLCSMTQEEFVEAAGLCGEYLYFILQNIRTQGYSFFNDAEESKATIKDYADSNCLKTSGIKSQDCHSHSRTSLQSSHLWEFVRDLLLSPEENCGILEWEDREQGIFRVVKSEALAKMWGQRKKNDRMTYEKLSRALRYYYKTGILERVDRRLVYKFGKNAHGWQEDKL
# Outline: as §1
# CRX = CRX (Homo sapiens, UniProt O43186 1-299)
# Outline: as §1
# Chain of CRX (O43186 whole entry): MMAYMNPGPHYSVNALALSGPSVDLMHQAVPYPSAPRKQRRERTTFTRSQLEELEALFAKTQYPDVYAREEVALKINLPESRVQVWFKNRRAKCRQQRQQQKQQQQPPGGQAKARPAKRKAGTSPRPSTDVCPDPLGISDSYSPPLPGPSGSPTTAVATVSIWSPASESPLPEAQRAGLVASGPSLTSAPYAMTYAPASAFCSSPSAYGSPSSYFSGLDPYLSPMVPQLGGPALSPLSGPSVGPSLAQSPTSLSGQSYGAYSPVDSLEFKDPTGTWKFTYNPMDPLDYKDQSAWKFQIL
Sequence,binding signal (SPIC),binding signal (ELK4),binding signal (SPDEF),binding signal (ELK3),binding signal (ELF5),binding signal (CRX)
GGTCCT,"1.11 fold enrichment (6-mer frequency, TF over GST control)","1.05 fold enrichment (6-mer frequency, TF over GST control)","1.1 fold enrichment (6-mer frequency, TF over GST control)",–,–,–
GCCGCC,"1.03 fold enrichment (6-mer frequency, TF over GST control)",–,–,"1.15 fold enrichment (6-mer frequency, TF over GST control)","1.01 fold enrichment (6-mer frequency, TF over GST control)",–
CATACC,"1.03 fold enrichment (6-mer frequency, TF over GST control)",–,"1.14 fold enrichment (6-mer frequency, TF over GST control)","1.09 fold enrichment (6-mer frequency, TF over GST control)","1.04 fold enrichment (6-mer frequency, TF over GST control)",–
TGTGGT,"1.02 fold enrichment (6-mer frequency, TF over GST control)","1.03 fold enrichment (6-mer frequency, TF over GST control)","1.07 fold enrichment (6-mer frequency, TF over GST control)",–,"1.03 fold enrichment (6-mer frequency, TF over GST control)",–
TCGTCA,"1.15 fold enrichment (6-mer frequency, TF over GST control)",–,"1.06 fold enrichment (6-mer frequency, TF over GST control)",–,–,–
CGCTAT,"1.01 fold enrichment (6-mer frequency, TF over GST control)","1.07 fold enrichment (6-mer frequency, TF over GST control)","1.1 fold enrichment (6-mer frequency, TF over GST control)","1.13 fold enrichment (6-mer frequency, TF over GST control)","1.16 fold enrichment (6-mer frequency, TF over GST control)",–
CGATGT,"1.07 fold enrichment (6-mer frequency, TF over GST control)",–,"1.12 fold enrichment (6-mer frequency, TF over GST control)","1.04 fold enrichment (6-mer frequency, TF over GST control)",–,–
GTTACG,"1.05 fold enrichment (6-mer frequency, TF over GST control)","1.03 fold enrichment (6-mer frequency, TF over GST control)","1.04 fold enrichment (6-mer frequency, TF over GST control)","1.01 fold enrichment (6-mer frequency, TF over GST control)",–,–
CGCTGG,"1.01 fold enrichment (6-mer frequency, TF over GST control)","1.01 fold enrichment (6-mer frequency, TF over GST control)",–,–,–,–
TACGGT,"1.02 fold enrichment (6-mer frequency, TF over GST control)","1.02 fold enrichment (6-mer frequency, TF over GST control)","1.1 fold enrichment (6-mer frequency, TF over GST control)","1.11 fold enrichment (6-mer frequency, TF over GST control)","1.04 fold enrichment (6-mer frequency, TF over GST control)","1.03 fold enrichment (6-mer frequency, TF over GST control)"
CGGAAC,"1.09 fold enrichment (6-mer frequency, TF over GST control)",–,"1.32 fold enrichment (6-mer frequency, TF over GST control)","1.21 fold enrichment (6-mer frequency, TF over GST control)","1.3 fold enrichment (6-mer frequency, TF over GST control)",–
TAACCG,"1.08 fold enrichment (6-mer frequency, TF over GST control)",–,"1.1 fold enrichment (6-mer frequency, TF over GST control)","1.13 fold enrichment (6-mer frequency, TF over GST control)","1.05 fold enrichment (6-mer frequency, TF over GST control)","1.1 fold enrichment (6-mer frequency, TF over GST control)"
AGGAAC,"1.23 fold enrichment (6-mer frequency, TF over GST control)",–,"1.05 fold enrichment (6-mer frequency, TF over GST control)","1 fold enrichment (6-mer frequency, TF over GST control)","1.28 fold enrichment (6-mer frequency, TF over GST control)",–
GGAAGA,"1.08 fold enrichment (6-mer frequency, TF over GST control)",–,–,"1.19 fold enrichment (6-mer frequency, TF over GST control)","1.58 fold enrichment (6-mer frequency, TF over GST control)",–
ACGGCA,"1.05 fold enrichment (6-mer frequency, TF over GST control)",–,"1.11 fold enrichment (6-mer frequency, TF over GST control)","1.01 fold enrichment (6-mer frequency, TF over GST control)","1.03 fold enrichment (6-mer frequency, TF over GST control)",–
AGTATG,"1.04 fold enrichment (6-mer frequency, TF over GST control)",–,–,–,"1.06 fold enrichment (6-mer frequency, TF over GST control)",–
CTGCGG,"1.06 fold enrichment (6-mer frequency, TF over GST control)",–,–,"1.05 fold enrichment (6-mer frequency, TF over GST control)","1.06 fold enrichment (6-mer frequency, TF over GST control)",–
GGACTC,"1.01 fold enrichment (6-mer frequency, TF over GST control)","1.04 fold enrichment (6-mer frequency, TF over GST control)",–,"1.04 fold enrichment (6-mer frequency, TF over GST control)",–,–
CACGGA,"1.06 fold enrichment (6-mer frequency, TF over GST control)","1.05 fold enrichment (6-mer frequency, TF over GST control)","1.25 fold enrichment (6-mer frequency, TF over GST control)",–,"1.29 fold enrichment (6-mer frequency, TF over GST control)",–
AGCTGT,"1.15 fold enrichment (6-mer frequency, TF over GST control)","1.04 fold enrichment (6-mer frequency, TF over GST control)",–,–,–,"1.02 fold enrichment (6-mer frequency, TF over GST control)"
GGCCCC,"1.01 fold enrichment (6-mer frequency, TF over GST control)","1.02 fold enrichment (6-mer frequency, TF over GST control)","1.05 fold enrichment (6-mer frequency, TF over GST control)",–,–,–
GGCTCG,"1.12 fold enrichment (6-mer frequency, TF over GST control)","1.11 fold enrichment (6-mer frequency, TF over GST control)",–,–,–,–
ATAAGG,"1.12 fold enrichment (6-mer frequency, TF over GST control)",–,"1.05 fold enrichment (6-mer frequency, TF over GST control)","1.19 fold enrichment (6-mer frequency, TF over GST control)","1.25 fold enrichment (6-mer frequency, TF over GST control)","1.28 fold enrichment (6-mer frequency, TF over GST control)"
TGTGGC,"1.14 fold enrichment (6-mer frequency, TF over GST control)","1.16 fold enrichment (6-mer frequency, TF over GST control)",–,–,–,–
TGCGGC,"1.19 fold enrichment (6-mer frequency, TF over GST control)",–,–,"1.01 fold enrichment (6-mer frequency, TF over GST control)",–,–
GAAGTC,"1.23 fold enrichment (6-mer frequency, TF over GST control)",–,"1.06 fold enrichment (6-mer frequency, TF over GST control)","1.19 fold enrichment (6-mer frequency, TF over GST control)","1.26 fold enrichment (6-mer frequency, TF over GST control)",–
GTACGC,"1.2 fold enrichment (6-mer frequency, TF over GST control)",–,–,–,"1.06 fold enrichment (6-mer frequency, TF over GST control)",–
CGCGAC,"1.31 fold enrichment (6-mer frequency, TF over GST control)","1.14 fold enrichment (6-mer frequency, TF over GST control)","1.08 fold enrichment (6-mer frequency, TF over GST control)",–,–,–
ACGATG,"1.03 fold enrichment (6-mer frequency, TF over GST control)",–,"1.14 fold enrichment (6-mer frequency, TF over GST control)","1.17 fold enrichment (6-mer frequency, TF over GST control)","1.01 fold enrichment (6-mer frequency, TF over GST control)",–
AGTGTC,"1.11 fold enrichment (6-mer frequency, TF over GST control)",–,"1.05 fold enrichment (6-mer frequency, TF over GST control)","1.01 fold enrichment (6-mer frequency, TF over GST control)","1.15 fold enrichment (6-mer frequency, TF over GST control)",–
